From PubChem BioAssay AID2147 (National Center for Advancing Translational Sciences (NCATS), 2009)
Among all 230,000 compounds or so, about 3,600 (1.6%) were called active. Not shown: some 15% with an inconclusive outcome. Calls follow the shape of the dose curve; as a rule, active = well fitted inhibition curve with a large enough effect (not every such curve was filed as active); inconclusive = small, poorly fitted or top-dose-only effect, or another doubt; inactive = no such curve, though single readings can be large or run the other way. What follows is part of a selection rich in actives, with near analogues and random picks from the rest.

These compounds were tested against Lysine-specific demethylase 4E (Homo sapiens) (UniProt B2RXH2) (assay: qHTS Assay for Inhibitors of Human Jumonji Domain Containing 2E (JMJD2E)). Conditions: JMJD2E catalytic domain, FDH-coupled NADH fluorescence (FDH is formaldehyde dehydrogenase); series mostly up to 57.1 µM; activity change, negative = inhibition: at the top concentration.
Also: nearly all actives have a fitted effect of over 50% in size.
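For activity change, negative = inhibition in this document: 0% = wells with enzyme and -100% = buffer wells without enzyme.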
Potency is read from the fitted curve at half-maximal effect.

Sequence of Lysine-specific demethylase 4E (Homo sapiens) (B2RXH2 1-337 limits assumed): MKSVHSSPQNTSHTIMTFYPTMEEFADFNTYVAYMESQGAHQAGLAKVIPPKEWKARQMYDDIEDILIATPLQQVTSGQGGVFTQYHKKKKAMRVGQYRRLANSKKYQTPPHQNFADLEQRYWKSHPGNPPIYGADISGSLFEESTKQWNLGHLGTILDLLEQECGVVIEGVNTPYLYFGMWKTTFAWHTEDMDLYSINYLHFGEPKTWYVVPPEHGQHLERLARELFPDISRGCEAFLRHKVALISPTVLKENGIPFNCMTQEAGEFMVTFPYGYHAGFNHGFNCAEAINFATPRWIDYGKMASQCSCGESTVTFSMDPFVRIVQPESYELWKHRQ

Potency, active:
COc1ccc(C2C(C#N)=C(N)Oc3cc(N)ccc32)cc1OC (stereo unspecified) 12.6 µM
Cc1nnc(N/N=C/c2ccccn2)[nH]c1=O 7.94 µM
COc1ccc(OC)c(Nc2nc(-c3ccc(O)c(O)c3)cs2)c1 28.2 µM
Cc1ccc(-c2nc(-c3cccnc3)sc2CC(=O)Nc2ccc(C)c(Cl)c2)cc1 15.8 µM
Cc1cc(=O)[nH]c(S)c1C#N 28.2 µM
O=C(CSc1nnnn1-c1ccc(O)cc1)N1N=C(c2ccc3ccccc3c2)CC1c1ccccc1 (stereo unspecified) 1.41 µM
O=C(N/N=C/c1ccc(O)c(O)c1)C1c2ccccc2Oc2ccccc21 14.1 µM
C[C@@H]1O[C@@H](OC[C@H]2O[C@@H](Oc3c(-c4cccc(O)c4O)oc4cc(O)cc(O)c4c3=O)[C@H](O)[C@@H](O)[C@@H]2O)[C@H](O)[C@H](O)[C@H]1O 7.08 µM
CCN1/C(=C\c2ccc3ccccc3[n+]2CC)Sc2cc(C)ccc21 1.41 µM
Cc1ccc(/C=N/NC(=O)C2=NNC(c3ccccc3)(c3ccccc3)C2)c(O)c1 10 µM

Activity change, negative = inhibition, inactive:
CC(C)(C)C(=O)/C(C#N)=C/c1ccc(O)cc1 -3.99%
Nc1ccccc1SCc1cc([N+](=O)[O-])cc2c1OCOC2 -7.45%
CS(=O)(=O)c1sc(C(=O)NC(=S)Nc2ccc(OC(F)(F)F)cc2)c2c1C=CCC2 -6.61%
CC(=O)Nc1ccc(/C=N/Nc2ccc(C(=O)c3c(C)cc4ccccn34)cc2[N+](=O)[O-])cc1 -6.21%
CC(=O)c1ccc2c(c1)OCCOCCOc1ccc(C(C)=O)cc1OCCOCCO2 -0.13%
C=CCc1ccc(OCC(O)CN2CCN(Cc3ccccc3)CC2)c(OC)c1 (stereo unspecified) -5.88%
O=C1/C(=C/c2cccs2)SC(=S)N1C1CCS(=O)(=O)C1 (stereo unspecified) 1.93%
Cc1coc(C)c1C(=O)CC1(O)C(=O)N(C)c2ccc(Cl)cc21 (stereo unspecified) -3.58%
COCCCNC(=S)N(Cc1ccccc1)Cc1ccc(F)cc1 -4.9%
CC1(OC(=O)C2CCCC2)C(=O)C=C2C=C(c3ccc(C#N)cc3)OC=C2C1=O (stereo unspecified) -0.534%
COc1ccc(N2CCN(Cc3nnc(-c4ccccc4)o3)CC2)cc1 3.96%
c1ccc(-n2cccc2)c(N2CCCCC2)c1 7.49%
CCOC(=O)N1CCN(C(=O)CSc2ccc(Cl)cc2)CC1 -1.41%
Cn1c(C(=O)O)ccc1S(=O)(=O)N(Cc1ccccc1)Cc1ccccc1 2.7%
Oc1ccc(/C=N/Nc2nc(-c3ccccc3F)nc3ccccc23)c(O)c1 -27.2%
OCCC1CN(Cc2cnc(-c3ccccc3)s2)CCN1CCc1ccccc1 (stereo unspecified) -7.27%
Cc1cccc(C)c1NC(=S)N(Cc1cccnc1)Cc1ccccc1Cl 2.9%
O/N=C1\CC2(Cc3nonc31)OCCO2 0.0097%
COCc1c(C(=O)N/N=C/C2CC=CCC2)nnn1-c1nonc1N (stereo unspecified) 28.1%
O=C(Nc1cn(-c2ccccc2)nc1-c1ccccc1)c1ccccc1 302%
CCN(CC)CCN1C(=O)C(=O)/C(=C(/O)c2ccccc2)C1c1ccccc1F (stereo unspecified) -9.65%
Cc1ccccc1Nc1nnc(C)c(=O)[nH]1 2.79%
Cc1ccc(S(=O)(=O)N(C)C)cc1NC(=O)c1n[nH]c(=O)c2ccccc12 -0.703%
CC(C)C[C@H](CO)Nc1nc(N(C)c2cccc(Cl)c2)c2ncn(C(C)C)c2n1 2.12%
CCOc1ccc(-c2nc(N)ncc2-c2ccccc2OC)c(O)c1 0.955%
Cc1nc(N)sc1N=Nc1c(C)n(C)n(-c2ccccc2)c1=O -9.39%
O=C(NC1CC1)C1=C[C@H](c2c[nH]c3ccccc23)C[C@H](OCc2ccc(CO)cc2)O1 1.29%
COCCNc1nc(-c2ccccc2)nc2c1oc1ccccc12 -8.99%
COc1ccc(Cc2nnc(SC)[nH]c2=O)cc1 8.09%
CCC1=C(C(=O)OC)C(c2cc(OC)ccc2OC)C(C#N)=C(N)O1 (stereo unspecified) -0.399%
CC(C)[C@@H](CC(=O)N[C@@H]1CCNC[C@H]1C(=O)N[C@H](CC(=O)N[C@@H](CCC(=O)O)CC(=O)O)Cc1ccccc1)NC(=O)C[C@H](CO)NC(=O)[C@@H]1CNCC[C@H]1N -2.84%
Cc1noc(C)c1-c1nc(CSc2ccc(Cl)cc2)no1 -5.99%
NC(=O)COc1ccc2c3c(c(=O)oc2c1)CCCCC3 3.79%
S=c1[nH]nc(COc2ccccc2)n1-c1ccccc1 -9.54%
CC(C)(C)NCC(O)COc1cccc2[nH]c(=O)[nH]c12 (stereo unspecified) 0.739%
Cn1nc(C(F)(F)F)cc1C(=O)O -0.937%
O=C(CCCl)Nc1ccc(S(=O)(=O)NCc2ccco2)cc1 -9.18%
Cc1ccc(CN(Cc2cccnc2)C(=S)Nc2cc(Cl)ccc2C)cc1 -10%
C/C(=C\c1ccco1)CN1CCC(N2CCC(C(=O)N3CCOCC3)CC2)CC1 0.474%
CN1CCN(Cc2c(O)ccc3c2oc(=O)c2ccccc23)CC1 -8.15%
Cc1c(CCOC(=O)c2cc([N+](=O)[O-])ccc2Cl)sc[n+]1CCCCS(=O)(=O)[O-] 9.22%
O=C(N/N=C\c1cc(Br)c(Br)o1)C1COc2ccccc2O1 (stereo unspecified) -26.6%
CN(C)S(=O)(=O)c1cccc(C(=O)Nc2cccnc2)c1 -1.43%
Nc1nc(Sc2ncccc2[N+](=O)[O-])n[nH]1 2.63%
S=c1nc2ccccc2c2nc(-c3cccnc3)[nH]n12 -7.81%
CC(C)C[C@@H](CC(=O)N[C@@H](CCC(=O)O)CC(=O)O)NC(=O)[C@@H]1CCCC[C@H]1NC(=O)C[C@@H](NC(=O)C[C@H](CO)NC(=O)[C@@H]1CCCC[C@H]1N)C(C)C 6.67%
